# In PubChem BioAssay AID2685 (National Center for Advancing Translational Sciences (NCATS), 2010):
# Screen size: about 320,000 compounds; about 2,100 (0.66%) were called active. Another 53% or so got no clear call; they are omitted. Calls come from the whole dose curve; as a rule, active = well fitted inhibition curve with a large enough effect in the signal ratio, with a control signal flat (not every such curve was filed as active); inconclusive = small, poorly fitted or top-dose-only effect, or effect the other way, or a change in a side signal; inactive = flat fitted curve, though single readings scatter; the % refers to the signal ratio. The sample as a whole holds a higher share of actives than the screen did.
# Assay: qHTS Assay for Lipid Storage Modulators in Drosophila S3 Cells;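 for cell number change: cells counted by Cell Tracker Red CMTPX staining in the red channel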; for lipid storage change, negative = inhibition: % is set by controls: 0 for no effect and ±100 for the full control effect
# Settings: BODIPY lipid droplet fluorescence, 18-24 h, cells fed with added oleic acid; cell number change: measured here: cell count max response; series mostly up to 46.1 µM; lipid storage change, negative = inhibition: at the top concentration
# Procedure, shortened: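 Drosophila S3 cells got compounds at several concentrations plus oleic acid (400 uM solution). Laser-scanning cytometry with 488 nm excitation read lipid droplets at 500-530 nm and cells at 575-640 nm. Percent activity was relative to 20 uM Triacsin C.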
# Potency is the fitted concentration of half-maximal effect.
SMILES,"lipid storage change, negative = inhibition",outcome,cell number change [%],Potency
COc1ccc(-c2csc(Nc3ccccc3)[n+]2CC(O)c2ccc([N+](=O)[O-])cc2)cc1 (stereo not drawn),-0.0678% (inactive),,-3.41,
CCC1(C(=O)OC)NC(c2ccco2)C2C(=O)N(c3ccccc3)C(=O)C21 (stereo not drawn),,inactive,5.03,
O=C1c2cccc([N+](=O)[O-])c2C(=O)N1c1cccnc1,0.573% (inactive),,,
CCn1cc([N+](=O)[O-])c(C(=O)Nc2nc(-c3ccc(C)c(C)c3)c(C)s2)n1,1.14% (inactive),,-14.3,
O=C(COc1ccccc1[N+](=O)[O-])N/N=C/C=C/c1ccco1,-22.2% (inactive),,-6.08,
Cc1ccccc1COC(=O)c1nn(-c2ccccc2)nc1N,-1.71% (inactive),,3.63,
O=C(O)c1ccc(-c2nc(-c3ccccc3)c(-c3cccs3)[nH]2)cc1,13.4% (inactive),,16.3,
C(=N\N1CCN(Cc2ccccc2)CC1)/c1cccnc1,,inactive,3.04,
CCc1ccc(NC(=O)CN2C(=O)CC(C)S(=O)(=O)c3ccccc32)cc1 (stereo not drawn),,,4.2,20.6 µM (active)
Cc1cc(=O)oc(C)c1C(=O)N1CCN(c2ccc(F)cc2)CC1,,,-3.9,23.1 µM (active)
O=C(Nc1ccc(F)cc1)c1csc(Cc2ccccc2)n1,,inactive,,
CN(CC(=O)OCC(=O)c1c(N)n(C)c(=O)n(C)c1=O)S(=O)(=O)c1ccc(Cl)cc1,-4.29% (inactive),,-11.5,
COc1cc(C(=O)NCC(=O)OCC(=O)Nc2ncc(Cl)cc2Cl)cc(OC)c1OC,,inactive,,
CCN(/C=N/S(=O)(=O)c1ccc(Cl)cc1)CC,-5.13% (inactive),,6.24,
CCOC(=O)C1CCCN(C(=O)c2ccc3nc(-c4ccc(OC)c(OC)c4)c(-c4ccc(OC)c(OC)c4)nc3c2)C1 (stereo not drawn),,,-26.9,4.11 µM (active)
COc1ccc(C(=O)N2CCCC(CCC(=O)N3CCN(c4ccccn4)CC3)C2)cc1 (stereo not drawn),,,-15.8,8.2 µM (active)
COc1ccccc1CNC(=O)CCn1c(=O)[nH]c2ccsc2c1=O,1.06% (inactive),,-12.6,
COc1ccc(NC(=O)C2CCN(S(C)(=O)=O)CC2)cc1OC,,inactive,11.1,
CCCCN1C(=O)C(=O)N(CC(=O)Nc2cc(OCC)c(N3CCOCC3)cc2OCC)C1=O,9.77% (inactive),,-17.5,
Cn1c(-c2ccc(F)cc2)cnc1NCc1ccc(F)cc1F,-14.7% (inactive),,25.6,
CCC(OC(=O)c1nsc(Cl)c1Cl)C(=O)NCc1cccs1 (stereo not drawn),6.89% (inactive),,3.99,
O=C1C=C(NCCN2CCOCC2)C(=O)c2cnccc21,,,-9.98,11.6 µM (active)
Cc1cc(C)nc(/N=C(\N)N2CCCCC2)n1,,inactive,-8.98,

SMILES,"lipid storage change, negative = inhibition",outcome,cell number change [%],Potency
COCCNC(=O)CN(Cc1ccc(Cl)cc1)S(C)(=O)=O,,,-6.66,23.1 µM (active)
CSc1cc(C)n(-c2ccc(Cl)cc2)c(=S)c1C(C)=O,,inactive,5.69,
CC(=O)NC(Cc1ccccc1)C(=O)OCC(=O)c1ccc(F)cc1 (stereo not drawn),-27.4% (inactive),,,
CN(CC(=O)Nc1cccc(F)c1)C(=O)c1cc(=O)[nH]c2ccccc12,-3.39% (inactive),,6.52,
Cc1ccc(N2C(=O)C3C(C2=O)N2CCCN2C3c2ccccc2)cc1C (stereo not drawn),-5.4% (inactive),,7.85,
CC(C)(C)c1ccc(-n2ncc3c2CCCC3NC(=O)CCn2cncn2)cc1 (stereo not drawn),,,-29.9,3.66 µM (active)
N/C(=N\OC(=O)C12CC3CC(CC(C3)C1)C2)c1ccncc1,-5.89% (inactive),,-16.5,
COc1ccc(-c2c(=O)n(OCc3nc4ccccc4[nH]3)c3ccccc3[n+]2[O-])cc1,,inactive,2.91,
O=C(Nc1ccccc1N1CCCCC1)c1ccc(Cl)cc1,11.4% (inactive),,12,
Cc1cc(C(F)(F)F)nn1CC(=O)NCc1cccs1,20.9% (inactive),,3.66,
CCOC(=O)C(C(=O)OCC)c1c([N+](=O)[O-])c(=O)n2c3c(cccc13)CCC2,12.6% (inactive),,0.163,
O=C(c1ccc(F)c(F)c1)N1CCCc2ccccc21,-1.08% (inactive),,4.4,
Cc1ccccc1-n1ncc2c1CC(C)(C)CC2NC(=O)CSc1ccncc1 (stereo not drawn),,,-2.05,0.461 µM (active)
Cc1ccc(N(CC(O)CN2CCCC2)S(=O)(=O)c2ccc(C)cc2)cc1 (stereo not drawn),-22.3% (inactive),,-13,
CNC(=O)Cn1c(C)cc(=O)c2cccc(C)c21,10.6% (inactive),,13.3,
CCOc1ccc(N(C(C)C(=O)NC2CCCCCC2)S(C)(=O)=O)cc1 (stereo not drawn),,inactive,,
CCC(=O)N1CCc2cc(OC)c(OC)cc2C1COc1ccccc1OC (stereo not drawn),-23.2% (inactive),,-0.404,
CCC1CCCCN1C(=O)c1sc2nc(C)nc(N(CC)CC)c2c1C (stereo not drawn),7% (inactive),,9.48,
COc1cccc(-c2nn(-c3ccc(C)cc3)cc2C(=O)N(C)CC(=O)Nc2cccc(F)c2)c1,,,-27.2,6.51 µM (active)
NCc1cc2c3c(c1)CCCN3CCC2,0.546% (inactive),,,
CC(C)c1nc(SCC(=O)N2CCOCC2)c2c(=O)n(C)c(=O)n(C)c2n1,8.15% [at 9.22 µM] (inactive),,5.66,
Cc1ccc(-c2nn(CC(=O)NC(C)c3ccccc3)c(=O)c3ccccc23)cc1 (stereo not drawn),-5.81% (inactive),,,
